Measured values published in PubChem BioAssay (EPA / NIEHS).
The source holds several records for some structures; these can differ, active in one and inactive in another. Calls of active or inactive are those of the source. How the source made its calls: active means hit-call score of the fitted dose curve at least 0.9, where 1 is the maximum; inactive means score below 0.9.

How the values were obtained:
[1] = read-out: Tissue plasminogen activator (tPA), PLAT (gene 5327); test: BSK_BE3C_tPA: BioMAP Diversity Plus: BE3C Assay for Tissue plasminogen activator (tPA) Biomarker Activity (AID 2283041); conditions: primary human bronchial epithelial cells; actives raise or lower the signal
Method in brief: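 Bidirectional curve fitting relative to DMSO defined activity, with tPA detected by ELISA in chemically treated human bronchial epithelial primary cells at 24 hours.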

[2] = read-out: Interleukin-8 (IL8), CXCL8 (gene 3576); test: BSK_CASM3C_IL8: BioMAP Diversity Plus: CASM3C Assay for Interleukin-8 (IL8) Biomarker Activity (AID 2283042); conditions: primary human coronary artery smooth muscle cells; actives raise or lower the signal;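 further: IL-8 protein level quantified by ELISA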
[3] = read-out: Human Leukocyte Antigen - DR isotype (HLADR), HLA-DRA (gene 3122); test: BSK_CASM3C_HLADR: BioMAP Diversity Plus: CASM3C Assay for Human Leukocyte Antigen - DR isotype (HLADR) Biomarker Activity (AID 2283043); conditions: primary human coronary artery smooth muscle cells; actives raise or lower the signal;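 further: cell-surface HLA-DR protein level quantified by ELISA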
[4] = read-out: Macrophage colony-stimulating factor (MCSF), CSF1 (gene 1435); test: BSK_CASM3C_MCSF: BioMAP Diversity Plus: CASM3C Assay for Macrophage colony-stimulating factor (MCSF) Biomarker Activity (AID 2283044); conditions: primary human coronary artery smooth muscle cells; actives raise or lower the signal;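 further: M-CSF protein amount quantified by ELISA after 24 h exposure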
[5] = read-out: Low-density lipoprotein receptor (LDLR), LDLR (gene 3949); test: BSK_CASM3C_LDLR: BioMAP Diversity Plus: CASM3C Assay for Low-density lipoprotein receptor (LDLR) Biomarker Activity (AID 2283045); conditions: primary human coronary artery smooth muscle cells; actives raise or lower the signal;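 further: LDLR protein level on the cell surface quantified by ELISA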
[6] = read-out: Monocyte Chemoattractant Protein-1 (MCP1), CCL2 (gene 6347); test: BSK_CASM3C_MCP1: BioMAP Diversity Plus: CASM3C Assay for Monocyte Chemoattractant Protein-1 (MCP1) Biomarker Activity (AID 2283046); conditions: primary human coronary artery smooth muscle cells; actives raise or lower the signal;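 further: MCP-1 level quantified by ELISA 24 h after dosing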
[7] = BSK_CASM3C_Proliferation: Cell Proliferation Assessment in the BioMAP Diversity Plus: CASM3C Assay (AID 2283047); conditions: primary human coronary artery smooth muscle cells;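 further: sulforhodamine B total protein stain as relative cell number at 560 nm; sub-confluent cells exposed 48 h before staining; fitted both ways against DMSO so gain or loss of cell number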
[8] = read-out: Monokine induced gamma interferon (MIG), CXCL9 (gene 4283); test: BSK_CASM3C_MIG: BioMAP Diversity Plus: CASM3C Assay for Monokine induced gamma interferon (MIG) Biomarker Activity (AID 2283048); conditions: primary human coronary artery smooth muscle cells; actives raise or lower the signal;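 further: MIG protein level measured by ELISA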
[9] = read-out: serum amyloid A (SAA), SAA1 (gene 6288); test: BSK_CASM3C_SAA: BioMAP Diversity Plus: CASM3C Assay for serum amyloid A (SAA) Biomarker Activity (AID 2283049); conditions: primary human coronary artery smooth muscle cells; actives raise or lower the signal;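 further: SAA protein level quantified by ELISA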
[10] = BSK_CASM3C_SRB: Viability Assessment in the BioMAP Diversity Plus: CASM3C Assay (AID 2283050); conditions: primary human coronary artery smooth muscle cells;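 further: total protein by SRB staining as cytotoxicity measure in parallel cultures; cells exposed to compound for 24 h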
[11] = read-out: Thrombomodulin, THBD (gene 7056); test: BSK_CASM3C_Thrombomodulin: BioMAP Diversity Plus: CASM3C Assay for Thrombomodulin Biomarker Activity (AID 2283051); conditions: primary human coronary artery smooth muscle cells; actives raise or lower the signal;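 further: thrombomodulin protein level measured by ELISA 24 h after dosing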
[12] = read-out: Tissue Factor, F3 (gene 2152); test: BSK_CASM3C_TissueFactor: BioMAP Diversity Plus: CASM3C Assay for Tissue Factor Biomarker Activity (AID 2283052); conditions: primary human coronary artery smooth muscle cells; actives raise or lower the signal;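 further: cell surface tissue factor protein level read by ELISA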
[13] = read-out: Interferon-gamma inducible Protein 10 (IP10), CXCL10 (gene 3627); test: BSK_hDFCGF_IP10: BioMAP Diversity Plus: hDFCGF Assay for Interferon-gamma inducible Protein 10 (IP10) Biomarker Activity (AID 2283053); conditions: primary human foreskin fibroblasts; actives raise or lower the signal
Method in brief: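 IP-10 levels, quantified by ELISA, are taken from human foreskin fibroblast cultures 24 h after chemical treatment, with DMSO serving as negative control and baseline for bidirectional analysis.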

[14] = read-out: Urokinase-type plasminogen activator receptor (uPAR), PLAUR (gene 5329); test: BSK_CASM3C_uPAR: BioMAP Diversity Plus: CASM3C Assay for Urokinase-type plasminogen activator receptor (uPAR) Biomarker Activity (AID 2283054); conditions: primary human coronary artery smooth muscle cells; actives raise or lower the signal;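 further: cell-surface uPAR protein level quantified by ELISA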
[15] = read-out: Vascular cell adhesion molecule 1 (VCAM1), VCAM1 (gene 7412); test: BSK_CASM3C_VCAM1: BioMAP Diversity Plus: CASM3C Assay for Vascular cell adhesion molecule 1 (VCAM1) Biomarker Activity (AID 2283055); conditions: primary human coronary artery smooth muscle cells; actives raise or lower the signal;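 further: VCAM-1 protein level quantified by ELISA on the cells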
[16] = read-out: Collagen III, COL3A1 (gene 1281); test: BSK_hDFCGF_CollagenIII: BioMAP Diversity Plus: hDFCGF Assay for Collagen III Biomarker Activity (AID 2283056); conditions: primary human foreskin fibroblasts; actives raise or lower the signal
Method in brief: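 Cells: human foreskin fibroblasts, primary. Dosing followed by 24 h incubation, then ELISA for collagen III. Both increases and decreases scored relative to DMSO.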

[17] = read-out: Epidermal growth factor receptor (EGFR), EGFR (gene 1956); test: BSK_hDFCGF_EGFR: BioMAP Diversity Plus: hDFCGF Assay for Epidermal growth factor receptor (EGFR) Biomarker Activity (AID 2283057); conditions: primary human foreskin fibroblasts; actives raise or lower the signal
Method in brief: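 Measured by ELISA: EGFR levels on primary human foreskin fibroblasts 24 h after chemical treatment, analysed relative to DMSO with bidirectional fitting.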

[18] = read-out: Interleukin-8 (IL8), CXCL8 (gene 3576); test: BSK_hDFCGF_IL8: BioMAP Diversity Plus: hDFCGF Assay for Interleukin-8 (IL8) Biomarker Activity (AID 2283058); conditions: primary human foreskin fibroblasts; actives raise or lower the signal
Method in brief: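 IL-8 levels from compound-treated primary human fibroblasts were read by ELISA at 24 h, with DMSO serving as baseline for bidirectional fitting.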

[19] = BSK_hDFCGF_Proliferation: Cell Proliferation Assessment in the BioMAP Diversity Plus: hDFCGF Assay (AID 2283059); conditions: primary human foreskin fibroblasts;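 further: curves fitted for both rise and fall of signal versus DMSO baseline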
Method in brief: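 This proliferation readout used SRB total-protein staining of human foreskin fibroblasts […], normalized to DMSO with bidirectional curve fitting.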

[20] = read-out: Macrophage colony-stimulating factor (MCSF), CSF1 (gene 1435); test: BSK_hDFCGF_MCSF: BioMAP Diversity Plus: hDFCGF Assay for Macrophage colony-stimulating factor (MCSF) Biomarker Activity (AID 2283060); conditions: primary human foreskin fibroblasts; actives raise or lower the signal
Method in brief: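 M-CSF levels, determined by ELISA, are taken at 24 h after dosing human skin fibroblasts. Responses in either direction are fitted with DMSO serving as the baseline.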

Measured: AC50

NC(=O)N1c2ccccc2C=Cc2ccccc21
inactive: all assays above

OC(Cn1cncn1)(Cn1cncn1)c1ccc(F)cc1F
inactive: all assays above

O=S(=O)(O)CCC(F)(F)C(F)(F)C(F)(F)C(F)(F)C(F)(F)C(F)(F)F
active: [20] 6.02 µM
inactive: [1] | [2] | [3] | [4] | [5] | [6] | [7] | [8] | [9] | [10] | [11] | [12] | [13] | [14] | [15] | [16] | [17] | [18] | [19] | [20]

Cc1cccc(O)c1C
inactive: all assays above

Cc1ccc(S(=O)(=O)NC(=O)NN2CCCCCC2)cc1
inactive: all assays above

CCOc1ccc2[nH]cc(C(=O)NCc3ccccc3)c(=O)c2n1
active: [17] 3.97 µM
inactive: all other assays above

CCc1ccc(O)c(C(C)(C)C)c1
active: [7] 20 µM | [13] 35.2 µM | [16] 20 µM | [18] 36.3 µM | [19] 34.5 µM | [20] 27.4 µM
inactive: all other assays above

CCCCN1C(=O)[C@@H]([C@H](O)C2CCCCC2)NC(=O)C12CCN(Cc1ccc(Oc3ccc(C(=O)O)cc3)cc1)CC2
active: [5] 9.69 µM | [7] 18.3 µM | [13] 31.2 µM | [19] 20 µM
not listed: [16]
inactive: all other assays above

CCCCCCCCCCCCCCCCOS(=O)(=O)O
active: [1] 14.9 µM | [13] 6.13 µM | [16] 18.3 µM | [17] 2.46 µM | [18] 15.5 µM | [19] 5.25 µM | [20] 10.2 µM
inactive: all other assays above

CC(C)c1nnc2ccc(-c3ocnc3-c3cc(F)ccc3F)cn12
active: [2] 0.628 µM | [3] 0.561 µM | [5] 0.551 µM | [13] 0.628 µM | [15] 0.354 µM | [19] 5.62 µM
inactive: all other assays above

CC1(C)C(=O)N(Cl)C(=O)N1Cl
inactive: all assays above

OC[C@H]1O[C@@H]2O[C@H]3[C@H](O)[C@@H](O)[C@@H](O[C@H]4[C@H](O)[C@@H](O)[C@@H](O[C@H]5[C@H](O)[C@@H](O)[C@@H](O[C@H]6[C@H](O)[C@@H](O)[C@@H](O[C@H]7[C@H](O)[C@@H](O)[C@@H](O[C@H]1[C@H](O)[C@H]2O)O[C@@H]7CO)O[C@@H]6CO)O[C@@H]5CO)O[C@@H]4CO)O[C@@H]3CO
inactive: all assays above

C[Si](C)(C)C(F)(F)C(F)(F)C(F)(F)F
inactive: all assays above
